Results: PubChem BioAssay
Activity calls are given as the source filed them.

Assays:
[1] = small molecules captured by biotinylated probe aFSTL3 – biochemical, small-molecule microarray, fluorescence 635/667, stem cell growth factor project, primary screen (AID 1064); settings: higher = more signal;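 also: measures binding of the biotinylated anti-FSTL3 antibody to printed compounds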
[2] = binders from COS7 lysate, DM2A8 probe, primary screen, torsin A project, cell lysate, small-molecule microarray, fluorescence 635/667 (AID 1065); settings: higher = more signal, COS7 lysate expressing mutant human TOR1A
[3] = small molecules captured by biotinylated probe aFGF2 – biochemical, small-molecule microarray, fluorescence 635/667, stem cell growth factor project, primary screen (AID 1067); settings: higher = more signal;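 also: measures binding of biotinylated aFGF2 protein to printed compounds on slides; z-score merges feature fluorescence and signal-to-noise across triplicate slides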
[4] = small molecules captured by biotinylated probe aFGF10 – biochemical, small-molecule microarray, fluorescence 635/667, stem cell growth factor project, primary screen (AID 1071); settings: higher = more signal;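 also: score merges 667 nm spot intensity and signal to noise from triplicate slides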
[5] = target: Neurogenic locus notch homolog protein 2 (Homo sapiens) (UniProt Q04721); assay: small molecules binding Notch2 protein – biochemical, small-molecule microarray, 635 nm fluorescence, stem cell growth factors, primary screen (AID 1073); settings: higher = more signal
[6] = target: Pro-neuregulin-1, membrane-bound isoform (Homo sapiens) (UniProt Q02297); assay: small molecules binding neuregulin-1 protein – biochemical, small-molecule microarray, fluorescence 635/667, psychiatric disease protein project, primary screen (AID 1075); settings: NRG1 binding, 635 nm fluorescence, higher = more signal;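 also: score combines 667 nm spot fluorescence with signal to noise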
[7] = tested on: Neuregulin-1 EGF-like domain; assay: small molecules binding NRG1 EGF domain – biochemical, small-molecule microarray, 635 nm fluorescence, primary screen (AID 1081); settings: higher = more signal;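 also: binding of the protein to compounds printed on small-molecule microarray slides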
[8] = FRG1 expression reporter modulators in myotubes – cell-based, C2C12 myotubes, firefly/Renilla luciferase, luminescence, FRG1 inhibition for FSHD, primary screen (AID 1084); settings: FRG1 promoter luciferase, higher = more signal, called active from +8 up or from −8 down
[9] = small molecules captured by biotinylated probe aFST – biochemical, small-molecule microarray, fluorescence 635/667, stem cell growth factor project, primary screen (AID 1086); settings: higher = more signal;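 also: score merges 667 nm fluorescence with signal-to-noise of each printed compound spot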
[10] = binders of probe aHhip on microarray, primary screen, stem cell growth factor project, biochemical, small-molecule microarray, fluorescence 635/667 (AID 1087); settings: higher = more signal;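 also: score merges spot fluorescence at 667nm with spot signal to noise ratio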
[11] = tested on: PRMT1 (protein arginine N-methyltransferase 1); assay: small molecules binding arginine methyltransferase PRMT1 – biochemical, small-molecule microarray, 635 nm fluorescence, primary screen (AID 1088); settings: higher = more signal;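 also: binding of Prmt1 protein to compounds spotted on small-molecule microarray slides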
[12] = growth effects on S. cerevisiae YJM789 – YJM789 clinical isolate, OD600, 24 h, basal, primary screen (AID 1089); settings: higher = more signal, called active from +8 up or from −8 down;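 also: growth of clinical yeast isolate S. cerevisiae YJM 789 seeded 1000 cells per well; test concentration not given here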
[13] = S. pombe growth modifiers, basal conditions – strain 972, OD600, 24 h, no modulator, primary screen (AID 1090);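 also: basal condition with compound alone and no growth modifier present; test concentration not given here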; settings: S. pombe 972 growth, higher = more signal, called active from +8 up or from −8 down
[14] = budding yeast growth modifiers under rapamycin – strain BY4716, OD600, 96 h, primary screen (AID 1091); also: test concentration not given here; settings: S. cerevisiae BY4716 + rapamycin, higher = more signal, called active from +8 up or from −8 down
[15] = target: Torsin-1A-interacting protein 2 (Homo sapiens) (UniProt Q8NFQ8); assay: small molecules binding lysate-expressed LULL1 – cell lysate, human LULL1 lysate, 635/667 nm fluorescence, primary screen (AID 1092); settings: small-molecule microarray, hLULL1 lysate binding, 635 nm fluorescence; higher = more signal;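 also: probe is lysate of COS7 cells overexpressing human LULL1; score merges per-feature 667 nm fluorescence with signal-to-noise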
[16] = optical density change of DRC41 E. coli – strain DRC41, OD650, 24 h, E. coli filamentation project, primary screen (AID 1093);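 also: MC1000 strain lacking acrAB efflux and sulA so SOS filamentation is blocked; test concentration not given here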; settings: E. coli DRC41 growth, higher = more signal, called active from +8 up or from −8 down
[17] = probe aLefty2 binding to arrayed compounds – biochemical, biotinylated probe, 635/667 nm fluorescence, primary screen (AID 1094); settings: small-molecule microarray, higher = more signal;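 also: score merges spot fluorescence near 667 nm with spot signal-to-noise ratio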
[18] = tested on: Noggin (protein binding on small-molecule microarray); assay: small molecules binding Noggin protein – biochemical, 635/667 nm fluorescence, primary screen (AID 1095); settings: 635 nm fluorescence, higher = more signal;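 also: score merges 667 nm feature fluorescence with signal to noise over triplicate slides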
[19] = target: Neurogenic locus notch homolog protein 3 (Homo sapiens) (UniProt Q9UM47); assay: small molecules binding NOTCH3 protein – biochemical, 635/667 nm fluorescence, primary screen (AID 1096); settings: small-molecule microarray, 635 nm fluorescence, higher = more signal
[20] = probe aEGFR binding to arrayed compounds – biochemical, biotinylated probe, 635/667 nm fluorescence, primary screen (AID 1097); settings: small-molecule microarray, higher = more signal;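 also: probe is a biotinylated anti-EGFR antibody binding compounds printed on slides; score combines fluorescence near 667 nm and signal to noise of each spot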

Torsin-1A-interacting protein 2 (Homo sapiens), sequence (Q8NFQ8 whole entry, looked up): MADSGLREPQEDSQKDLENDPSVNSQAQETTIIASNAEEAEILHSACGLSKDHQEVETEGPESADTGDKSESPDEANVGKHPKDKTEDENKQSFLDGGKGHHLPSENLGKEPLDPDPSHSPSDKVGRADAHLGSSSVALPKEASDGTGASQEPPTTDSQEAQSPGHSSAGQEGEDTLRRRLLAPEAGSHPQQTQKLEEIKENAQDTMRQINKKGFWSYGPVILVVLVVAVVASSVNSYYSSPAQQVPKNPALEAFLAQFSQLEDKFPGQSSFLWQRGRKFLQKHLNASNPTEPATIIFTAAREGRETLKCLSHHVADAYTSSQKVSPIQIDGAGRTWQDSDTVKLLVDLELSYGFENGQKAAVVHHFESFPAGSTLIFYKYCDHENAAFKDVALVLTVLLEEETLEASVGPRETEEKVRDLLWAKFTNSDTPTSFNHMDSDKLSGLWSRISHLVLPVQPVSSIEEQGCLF
Neurogenic locus notch homolog protein 2 (Homo sapiens), sequence (Q04721 whole entry, looked up, canonical isoform): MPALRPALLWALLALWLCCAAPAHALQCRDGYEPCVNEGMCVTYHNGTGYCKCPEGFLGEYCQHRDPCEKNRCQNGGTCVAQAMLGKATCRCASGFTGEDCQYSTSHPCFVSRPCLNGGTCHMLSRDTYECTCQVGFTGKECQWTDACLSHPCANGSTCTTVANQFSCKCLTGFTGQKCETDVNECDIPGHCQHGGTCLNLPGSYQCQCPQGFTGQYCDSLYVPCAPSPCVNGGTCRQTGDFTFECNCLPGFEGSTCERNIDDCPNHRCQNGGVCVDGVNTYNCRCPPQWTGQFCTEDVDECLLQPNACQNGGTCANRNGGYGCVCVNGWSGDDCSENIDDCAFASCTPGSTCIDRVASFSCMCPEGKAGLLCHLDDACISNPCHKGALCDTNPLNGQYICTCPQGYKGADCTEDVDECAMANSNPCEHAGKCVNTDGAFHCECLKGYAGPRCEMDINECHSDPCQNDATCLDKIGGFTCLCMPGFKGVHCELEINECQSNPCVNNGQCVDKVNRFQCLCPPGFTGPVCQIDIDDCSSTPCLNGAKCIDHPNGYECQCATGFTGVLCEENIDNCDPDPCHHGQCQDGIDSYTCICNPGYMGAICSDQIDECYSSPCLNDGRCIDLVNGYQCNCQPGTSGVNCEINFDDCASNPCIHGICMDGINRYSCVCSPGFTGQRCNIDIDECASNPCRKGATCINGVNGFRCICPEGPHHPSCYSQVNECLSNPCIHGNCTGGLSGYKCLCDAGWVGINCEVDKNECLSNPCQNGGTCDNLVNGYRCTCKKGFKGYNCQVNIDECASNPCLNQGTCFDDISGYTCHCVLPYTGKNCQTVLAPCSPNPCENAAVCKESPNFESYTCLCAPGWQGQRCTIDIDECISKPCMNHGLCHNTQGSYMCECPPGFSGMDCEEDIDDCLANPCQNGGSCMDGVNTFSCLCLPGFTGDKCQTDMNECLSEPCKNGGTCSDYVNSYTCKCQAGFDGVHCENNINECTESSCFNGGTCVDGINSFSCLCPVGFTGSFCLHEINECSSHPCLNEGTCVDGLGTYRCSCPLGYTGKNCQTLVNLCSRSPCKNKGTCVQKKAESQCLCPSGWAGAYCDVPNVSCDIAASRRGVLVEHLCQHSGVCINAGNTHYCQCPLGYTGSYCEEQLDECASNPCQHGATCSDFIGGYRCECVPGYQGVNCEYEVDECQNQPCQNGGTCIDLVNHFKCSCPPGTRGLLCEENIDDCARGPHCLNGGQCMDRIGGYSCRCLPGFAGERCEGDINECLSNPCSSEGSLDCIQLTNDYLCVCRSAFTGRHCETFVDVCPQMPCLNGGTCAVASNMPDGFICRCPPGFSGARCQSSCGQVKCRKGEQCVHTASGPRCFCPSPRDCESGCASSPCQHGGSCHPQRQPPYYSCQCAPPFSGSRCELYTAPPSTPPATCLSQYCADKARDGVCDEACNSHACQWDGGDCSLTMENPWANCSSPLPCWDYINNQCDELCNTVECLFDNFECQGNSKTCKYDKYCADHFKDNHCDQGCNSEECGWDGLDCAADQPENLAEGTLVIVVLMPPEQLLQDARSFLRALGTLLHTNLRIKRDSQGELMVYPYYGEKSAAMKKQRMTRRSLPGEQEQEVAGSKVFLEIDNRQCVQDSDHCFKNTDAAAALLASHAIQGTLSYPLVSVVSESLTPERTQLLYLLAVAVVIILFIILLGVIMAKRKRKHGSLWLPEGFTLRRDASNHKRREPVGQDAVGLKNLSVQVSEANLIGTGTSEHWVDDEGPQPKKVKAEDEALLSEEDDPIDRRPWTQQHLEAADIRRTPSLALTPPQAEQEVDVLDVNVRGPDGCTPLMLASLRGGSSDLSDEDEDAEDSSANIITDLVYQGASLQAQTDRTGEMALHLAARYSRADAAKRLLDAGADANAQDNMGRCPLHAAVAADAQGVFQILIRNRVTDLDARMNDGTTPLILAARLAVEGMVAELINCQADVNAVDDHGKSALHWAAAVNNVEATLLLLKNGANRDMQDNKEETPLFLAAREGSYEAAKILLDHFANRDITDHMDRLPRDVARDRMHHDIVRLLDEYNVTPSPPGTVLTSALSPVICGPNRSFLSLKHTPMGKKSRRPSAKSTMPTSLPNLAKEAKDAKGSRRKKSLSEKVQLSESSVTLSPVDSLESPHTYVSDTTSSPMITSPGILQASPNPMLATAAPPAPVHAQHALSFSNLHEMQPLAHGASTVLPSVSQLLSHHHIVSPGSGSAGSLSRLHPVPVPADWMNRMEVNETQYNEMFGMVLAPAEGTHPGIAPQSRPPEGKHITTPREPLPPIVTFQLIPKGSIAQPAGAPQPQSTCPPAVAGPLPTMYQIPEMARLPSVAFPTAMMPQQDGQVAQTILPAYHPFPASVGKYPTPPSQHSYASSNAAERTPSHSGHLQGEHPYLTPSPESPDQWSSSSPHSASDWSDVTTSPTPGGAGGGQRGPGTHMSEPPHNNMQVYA
Pro-neuregulin-1, membrane-bound isoform (Homo sapiens), sequence (Q02297 whole entry, looked up, the tested form may be a part, canonical isoform): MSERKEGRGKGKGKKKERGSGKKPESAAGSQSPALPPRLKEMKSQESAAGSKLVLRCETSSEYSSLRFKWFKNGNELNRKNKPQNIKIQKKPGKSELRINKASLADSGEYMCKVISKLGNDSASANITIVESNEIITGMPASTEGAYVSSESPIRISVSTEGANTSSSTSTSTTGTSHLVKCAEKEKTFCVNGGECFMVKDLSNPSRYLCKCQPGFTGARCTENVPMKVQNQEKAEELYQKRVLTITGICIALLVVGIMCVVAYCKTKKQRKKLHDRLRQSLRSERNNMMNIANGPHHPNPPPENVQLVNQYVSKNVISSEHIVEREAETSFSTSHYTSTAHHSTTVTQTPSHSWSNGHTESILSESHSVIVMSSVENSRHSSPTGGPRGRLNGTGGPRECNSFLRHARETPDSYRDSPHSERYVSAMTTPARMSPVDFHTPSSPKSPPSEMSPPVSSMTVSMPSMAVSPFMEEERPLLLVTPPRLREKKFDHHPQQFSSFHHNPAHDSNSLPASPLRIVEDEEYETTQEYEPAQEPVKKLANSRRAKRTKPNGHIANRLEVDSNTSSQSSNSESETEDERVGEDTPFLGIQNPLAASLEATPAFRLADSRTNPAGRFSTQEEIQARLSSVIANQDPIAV

Compound | composite z-score [1] | composite z-score [2] | composite z-score [3] | composite z-score [4] | composite z-score [5] | composite z-score [6] | composite z-score [7] | z-score [8] | composite z-score [9] | composite z-score [10] | composite z-score [11] | z-score [12] | z-score [13] | z-score [14] | composite z-score [15] | z-score [16] | composite z-score [17] | composite z-score [18] | composite z-score [19] | composite z-score [20]
COC(=O)[C@@]1(Cc2ccccc2)[C@H]2c3cc(C(=O)N4CCCC4)n(C[C@H](O)CO)c3C[C@H]2CN1C(=O)c1ccccc1 | 0.52 | -0.0861 | -0.16 | 0.0518 | 1.58 | 1.99 | 1.3 | 0.593 (inactive) | 0.348 | 0.0053 | -0.956 | 0.43 (inactive) | 1.74 (inactive) | -0.167 (inactive) | 3.45 | -0.436 (inactive) | 0.127 | 0.334 | 0.873 | 0.08
COC(=O)[C@]1(CCS(=O)(=O)c2ccccc2)N=C(c2ccc(OCCCO)cc2)O[C@@H]1c1ccccc1CN=[N+]=[N-] | 0.0312 | 0.419 | 0.0794 | 0.169 | 1.12 | 0.959 | 1.35 | -1.96 (inactive) | 0.284 | -0.346 | 1.54 | 1.6 (inactive) | 1.13 (inactive) | 37 (active) | 3.09 | -0.33 (inactive) | 0.0956 | 0.839 | 0.941 | -0.0972
O=C(N1CCCCC1)[C@@]1(Cc2ccccc2)COC(c2ccc(OCCCO)cc2)=N1 | 0.771 | 0.81 | 0.0661 | 1.1 | 1.33 | 1.91 | 1.25 | -2.97 (inactive) | 0.53 | 0.347 | 1.31 | -0.22 (inactive) | -5.35 (inactive) | 1.58 (inactive) | 3.21 | 1.06 (inactive) | 0.511 | -0.315 | 0.622 | 0.548
